# Inconclusive results are not listed. Where a call stands in place of a potency, no number is given. Unmarked numbers belong to inactive results. The source made the active and inactive calls. Unless noted, calls follow the shape of the dose curve; as a rule, active = well fitted curve in the direction sought with a large enough effect in the repeat runs; inconclusive = weak or mixed curves; inactive = no such curve, though single readings can be large; an effect the other way counts as inactive or inconclusive.
# Experiments:
# [1] = qHTS assay to identify small molecule antagonists of the estrogen related receptor (ERR) signaling pathway from Tox21 library - cell viability counter screen (AID 1224834); also: nearly all actives have a fitted effect of over 30% in size; also: potency is read from the fitted curve at half-maximal effect
# Summary of the method: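 ERR cells, 2,000/well; 6 h settle at 37 C/5% CO2; pin-tool compound transfer in DMSO; 17.5 h at 37 C; CellTiter-Fluor, 30 min; fluorescence intensity.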
# [2] = target: Luciferin 4-monooxygenase (Photinus pyralis) (UniProt P08659); assay: qHTS assay to identify small molecule inhibitors of firefly luciferase (AID 1224835); also: nearly all actives have a fitted effect of over 25% in size; also: potency is read from the fitted curve at half-maximal effect
# Sequence of Luciferin 4-monooxygenase (Photinus pyralis) (P08659 whole entry, looked up): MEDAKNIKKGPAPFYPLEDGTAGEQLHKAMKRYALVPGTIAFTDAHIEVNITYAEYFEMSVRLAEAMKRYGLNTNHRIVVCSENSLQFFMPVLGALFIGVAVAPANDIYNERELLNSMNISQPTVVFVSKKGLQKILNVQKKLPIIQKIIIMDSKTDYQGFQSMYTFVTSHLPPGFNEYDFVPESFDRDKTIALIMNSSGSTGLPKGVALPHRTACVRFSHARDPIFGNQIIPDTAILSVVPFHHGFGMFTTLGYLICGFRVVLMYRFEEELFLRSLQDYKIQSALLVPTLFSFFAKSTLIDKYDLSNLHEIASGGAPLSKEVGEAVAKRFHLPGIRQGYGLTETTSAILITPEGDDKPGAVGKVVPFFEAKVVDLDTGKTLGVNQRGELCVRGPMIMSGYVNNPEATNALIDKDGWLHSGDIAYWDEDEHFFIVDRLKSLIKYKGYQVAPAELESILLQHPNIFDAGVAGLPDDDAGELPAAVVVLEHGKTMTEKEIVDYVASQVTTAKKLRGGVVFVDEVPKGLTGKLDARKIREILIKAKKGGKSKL
# Summary of the method: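 Quantitative HTS format; KM concentrations of both substrates. Purified P. pyralis FLuc activity quantified from luminescence images.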
# [3] = qHTS assay to identify small molecule agonists of the constitutive androstane receptor (CAR) signaling pathway - cell viability counter screen (AID 1224836); also: nearly all actives have a fitted effect of over 45% in size; also: potency is read from the fitted curve at half-maximal effect
# Summary of the method: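 Cell viability multiplexed with the CAR agonist screen: CellTiter-Fluor fluorescence after 23 hr at 37 C. HepG2-CYP2B6-hCAR cells got compounds at 15 concentrations with PK11195 at 0.75 uM final.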
# [4] = qHTS assay to identify small molecule antagonists of the constitutive androstane receptor (CAR) signaling pathway - cell viability counter screen (AID 1224837); also: nearly all actives have a fitted effect of over 45% in size; also: potency is read from the fitted curve at half-maximal effect
# Summary of the method: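 Viability was measured with CellTiter-Fluor in a HepG2 line carrying stably transfected hCAR and a CYP2B6-2.2kb construct. Cells were exposed for 23 hr at 37 C to 15 compound concentrations with 50 nM CITCO as agonist.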
# [5] = target: Nuclear receptor subfamily 1 group I member 3 (Homo sapiens) (UniProt Q14994); assay: qHTS assay to identify small molecule antagonists of the constitutive androstane receptor (CAR) signaling pathway (AID 1224838);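 also: HepG2 cells stably expressing hCAR with CYP2B6 luciferase reporter stimulated by CITCO; nearly all actives have a fitted effect of over 40% in size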
# Sequence of Nuclear receptor subfamily 1 group I member 3 (Homo sapiens) (Q14994 whole entry, looked up): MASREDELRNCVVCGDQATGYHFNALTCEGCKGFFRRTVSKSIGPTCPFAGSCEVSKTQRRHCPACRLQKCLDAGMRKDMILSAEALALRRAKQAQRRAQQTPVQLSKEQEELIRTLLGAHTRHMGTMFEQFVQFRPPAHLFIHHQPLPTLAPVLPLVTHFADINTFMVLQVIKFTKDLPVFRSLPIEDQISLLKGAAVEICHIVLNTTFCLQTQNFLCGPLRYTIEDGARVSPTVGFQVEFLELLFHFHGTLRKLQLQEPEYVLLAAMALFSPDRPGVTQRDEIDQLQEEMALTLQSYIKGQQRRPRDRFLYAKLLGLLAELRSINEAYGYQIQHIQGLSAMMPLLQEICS
# Summary of the method: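 Antagonist mode used CITCO at a final 50 nM to activate CAR in human hepatoma HepG2 cells carrying stable hCAR and a 2.2 kb CYP2B6 promoter-luciferase construct. Compounds were tested at 15 concentrations over 24 h, with luminescence as the end point.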
# [6] = target: Nuclear receptor subfamily 1 group I member 3 (Homo sapiens) (UniProt Q14994); assay: qHTS assay to identify small molecule agonists of the constitutive androstane receptor (CAR) signaling pathway (AID 1224839); also: series mostly up to about 92 µM; nearly all actives have a fitted effect of over 15% in size
# Summary of the method: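 Luminescent ONE-Glo read-out after 24 hr, 37 C exposure of double-stable HepG2-CYP2B6-hCAR reporter cells to a 15-point compound series, in the presence of 0.75 uM PK11195 (final).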
# [7] = qHTS assay to identify small molecule antagonists of the estrogen related receptor signaling pathway with the pleiotropic PPARgamma coactivator (PGC) from Tox21 10K library - cell viability counter screen (AID 1224840; active = well fitted cell-killing curve with a large enough effect in the repeat runs, not every such curve was filed as active; also: nearly all actives have a fitted effect of over 40% in size; also: potency is read from the fitted curve at half-maximal effect)
# Summary of the method: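 Multiplexed viability counter screen in the PGC/ERR cell line: cells treated with DMSO-dissolved compounds for 17.5 hours at 37 C, then viability measured as CellTiter-Fluor fluorescence.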
# [8] = target: Thyrotropin receptor (Homo sapiens) (UniProt P16473); assay: qHTS assay to identify small molecule agonists of the thyroid stimulating hormone receptor (TSHR) signaling pathway (AID 1224843; calls by dose curve; also: nearly all actives have a fitted effect of over 45% in size)
# Sequence of Thyrotropin receptor (Homo sapiens) (P16473 whole entry, looked up): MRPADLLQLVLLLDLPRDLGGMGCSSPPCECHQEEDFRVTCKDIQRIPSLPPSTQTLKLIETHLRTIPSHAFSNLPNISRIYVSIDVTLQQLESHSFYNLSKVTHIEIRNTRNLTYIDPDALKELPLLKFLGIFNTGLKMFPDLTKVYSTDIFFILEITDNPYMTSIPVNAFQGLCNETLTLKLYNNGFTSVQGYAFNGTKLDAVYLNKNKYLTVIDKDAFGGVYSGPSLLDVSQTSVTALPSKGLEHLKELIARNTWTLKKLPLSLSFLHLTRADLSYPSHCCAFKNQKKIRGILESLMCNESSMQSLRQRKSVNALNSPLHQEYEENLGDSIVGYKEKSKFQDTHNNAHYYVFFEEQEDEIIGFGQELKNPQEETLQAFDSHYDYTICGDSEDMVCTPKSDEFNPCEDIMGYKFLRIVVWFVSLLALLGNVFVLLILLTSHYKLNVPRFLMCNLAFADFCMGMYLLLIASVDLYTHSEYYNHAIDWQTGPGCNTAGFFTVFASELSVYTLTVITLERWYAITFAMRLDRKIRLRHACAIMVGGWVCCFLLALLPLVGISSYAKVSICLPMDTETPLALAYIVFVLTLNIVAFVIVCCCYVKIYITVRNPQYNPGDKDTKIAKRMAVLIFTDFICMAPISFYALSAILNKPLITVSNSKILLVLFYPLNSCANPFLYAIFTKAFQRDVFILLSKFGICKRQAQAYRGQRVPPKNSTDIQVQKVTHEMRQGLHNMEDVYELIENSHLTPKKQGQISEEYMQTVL
# Summary of the method: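 Using 15 concentrations per compound in triplicate, cAMP production was monitored in TSHR-HEK293 cells after 30 min compound incubation at RT; HTRF reagents followed, with fluorescence intensity recorded after 1 h.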
# [9] = qHTS assay to identify small molecule antagonists of the estrogen related receptor signaling pathway with the pleiotropic PPARgamma coactivator (PGC) from Tox21 10K library (AID 1224841; call rule not given here; also: series mostly up to about 92 µM; actives are mostly falling curves and most rising ones were filed inactive; nearly all actives have a fitted effect of over 50% in size)
# Summary of the method: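 Steps: plate 2,000 PGC/ERR cells per well; incubate 6 h at 37 C with 5% CO2; transfer compounds from DMSO stocks by pin tool; incubate 18 h at 37 C; add One-Glo; measure luminescence 30 min later.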
# [10] = qHTS assay to identify small molecule agonists of the estrogen related receptor signaling pathway with the pleiotropic PPARgamma coactivator (PGC) from Tox21 10K library (AID 1224842); also: nearly all actives have a fitted effect of over 15% in size
# Summary of the method: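 PGC/ERR reporter cells (NTP line) were seeded 2,000 per well, rested 6 h at 37 C/5% CO2, then pin-dosed with compounds in DMSO for 18 h at 37 C; luciferase read by One-Glo luminescence after 30 min at room temperature.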
Compound,Potency [1],Potency [2],Potency [3],Potency [4],Potency [5],Potency [6],Potency [7],Potency [8],Potency [9],Potency [10]
O=C(CCS)OCC(COC(=O)CCS)(COC(=O)CCS)COC(=O)CCS,inactive,inactive,inactive,inactive,inactive,inactive,inactive,inactive,,
Nc1ccc(S(=O)(=O)NCc2ccccc2)cc1,inactive,inactive,inactive,inactive,inactive,inactive,inactive,inactive,,
Cc1ccc2c(c1)CCCN2,inactive,inactive,inactive,inactive,inactive,,inactive,inactive,,
CCCCCCC(CO)CCCC (configuration not stated),inactive,inactive,inactive,inactive,inactive,,inactive,inactive,,
O=C(O)CO,inactive,inactive,inactive,inactive,inactive,,inactive,inactive,,
C[C@@H]1[C@H](O)[C@@H](C)/C=C/C=C\C=C\C=C\C=C\C=C\C=C\[C@H](O[C@@H]2O[C@H](C)[C@@H](O)[C@H](N)[C@@H]2O)C[C@@H]2O[C@](O)(C[C@@H](O)C[C@@H](O)[C@H](O)CC[C@@H](O)C[C@@H](O)CC(=O)O[C@H]1C)C[C@H](O)[C@H]2C(=O)O (stereo in doubt),61.1 µM (active),inactive,inactive,inactive,inactive,,inactive,inactive,,
CC1=C2[C@@H]([C@H](C)CC[C@H]2/C=C(\C)C(=O)O)[C@H](O)C1,inactive,inactive,inactive,inactive,inactive,,inactive,inactive,,
C1=CCC2CC=CC2C1 (configuration not stated),inactive,inactive,inactive,inactive,,,inactive,inactive,inactive,inactive
Cc1cn([C@H]2C[C@H](F)[C@@H](CO)O2)c(=O)[nH]c1=O,inactive,inactive,inactive,inactive,inactive,,inactive,inactive,,
Cc1oc(=O)oc1COC(=O)[C@@H]1N2C(=O)[C@@H](NC(=O)[C@H](N)c3ccccc3)[C@H]2SC1(C)C,inactive,inactive,inactive,inactive,,,inactive,inactive,inactive,inactive
CCOC(=O)c1ccc(NC(=O)CN2CCCCC2)cc1,inactive,inactive,inactive,inactive,inactive,,inactive,inactive,inactive,
COc1cc(OC)c2ccc(=O)oc2c1,inactive,inactive,inactive,inactive,inactive,,inactive,inactive,,
CCC(CO)(CO)CO,inactive,inactive,inactive,inactive,,,inactive,inactive,,
CC(=O)Oc1cccc(O)c1,inactive,inactive,inactive,inactive,inactive,,inactive,inactive,inactive,inactive
Cc1ccccc1S(N)(=O)=O,inactive,inactive,inactive,inactive,inactive,,inactive,inactive,,
COc1ccc(C)cc1,inactive,inactive,inactive,inactive,,,inactive,inactive,,
CCC(=O)OCc1ccc(OC)cc1,inactive,inactive,inactive,inactive,inactive,,inactive,inactive,,
CCN(CC)CC(=O)Nc1c(C)cccc1C(=O)OC,inactive,inactive,inactive,inactive,inactive,,inactive,inactive,,
CC(=O)NCCO,inactive,inactive,inactive,inactive,inactive,,inactive,inactive,,
CNc1c2c(nn1C)CCCC2,inactive,inactive,inactive,inactive,,,inactive,inactive,,
CC(C)(C)NCC(O)COc1cccc2c1C[C@H](O)[C@H](O)C2 (some centres not stated),inactive,inactive,inactive,inactive,,,inactive,inactive,,
CCCCCCCC/C=C/C(=O)O,inactive,inactive,inactive,inactive,,,inactive,,,
CC(C)(C)C(O)/C=C/c1ccc2c(c1)OCO2 (configuration not stated),inactive,24.5 µM (active),inactive,inactive,inactive,,inactive,inactive,,
CCCCCCC(O)CCCCCCCCCCC(=O)OC (configuration not stated),inactive,inactive,inactive,inactive,inactive,,inactive,inactive,,
O=C(/C=C/c1ccc([N+](=O)[O-])cc1)c1ccccc1,54.6 µM (active),1.13 µM (active),61.3 µM (active),68.7 µM (active),,,54.6 µM (active),inactive,,
C=CC(=O)NC(C)C,inactive,inactive,inactive,inactive,,,inactive,inactive,inactive,inactive
COC(C)(C)OC,inactive,inactive,inactive,inactive,,,inactive,inactive,inactive,inactive
O=C(O)c1cccc(C[C@@H]2COc3ccc(OCc4nc5cc(F)ccc5s4)cc3[C@@H]2O)c1,inactive,inactive,inactive,inactive,inactive,,inactive,inactive,,
CN1CCCN(C(c2ccccc2)c2ccc(Cl)cc2)CC1 (configuration not stated),29.8 µM (active),inactive,26.6 µM (active),29.8 µM (active),,inactive,26.6 µM (active),inactive,inactive,inactive

# Source: PubChem BioAssay (Tox21)
